Results: PubChem BioAssay
For some assays here: Results with a measured potency or affinity are listed apart. The source made the active and inactive calls. Unless noted, no rule for the calls is given here.

Legend:
[1] = antimalarial activity against Dd2 strain (AID 2302;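 active = growth inhibition above 50% at the single 2 µM test dose, taken to imply half-maximal potency below 2 µM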;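 also: 0% = DMSO untreated growth and 100% = chloroquine plus artemisinin killed control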); details: P. falciparum Dd2 in RBCs, LDH growth readout, 72 h; at 2 µM; stronger effect = higher value
[2] = human hepatoma cell viability loss – ATP luminescence, cytotoxicity control for P. falciparum antimalarial project, primary screen (AID 2303;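 active = inhibition above 50%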;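 also: 0% = DMSO wells and 100% = digitonin-killed cells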); details: HepG2 viability, 24-48 h, at 10 µM, stronger effect = higher value
[3] = molecular target: L-lactate dehydrogenase (Plasmodium falciparum (isolate CDC / Honduras)) (UniProt Q27743); experiment: PfLDH activity inhibition – cell lysate, 3D7 strain, counter-screen for P. falciparum growth inhibition project (AID 2304);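 also: 0% = vehicle and 100% = reference inhibitor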; details: P. falciparum 3D7 crude extract, LDH APAD/NBT absorbance; at 2 µM; stronger effect = higher value
Sequence of L-lactate dehydrogenase (Plasmodium falciparum (isolate CDC / Honduras)) (Q27743 whole entry, looked up): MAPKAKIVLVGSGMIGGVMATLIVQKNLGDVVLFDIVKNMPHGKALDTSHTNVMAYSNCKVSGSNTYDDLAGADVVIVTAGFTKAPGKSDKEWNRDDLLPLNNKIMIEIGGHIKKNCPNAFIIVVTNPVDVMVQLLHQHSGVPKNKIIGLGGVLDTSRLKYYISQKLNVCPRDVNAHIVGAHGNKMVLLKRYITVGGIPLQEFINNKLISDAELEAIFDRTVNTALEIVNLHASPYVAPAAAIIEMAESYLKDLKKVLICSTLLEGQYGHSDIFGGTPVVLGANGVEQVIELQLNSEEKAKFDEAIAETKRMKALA

[4] = inhibition of 3D7 malaria parasite growth – strain 3D7 (AID 2306);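 also: 0% = DMSO wells and 100% = chloroquine plus artemisinin control wells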; details: P. falciparum 3D7 erythrocytic growth, LDH absorbance, 72 h; at 2 µM; stronger effect = higher value
[5] = molecular target: Calcium-dependent protein kinase 1 (Plasmodium falciparum (isolate 3D7)) (UniProt P62344); experiment: PfCDPK1 kinase inhibitors, biochemical, TCAMS library (AID 1159585; cut-off not given, nearly all actives have IC50 up to about 0.98 µM;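 also: inhibitors leave more ATP so luminescence rises with inhibition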); details: recombinant PfCDPK1, Kinase-Glo ATP depletion luminescence
Sequence of Calcium-dependent protein kinase 1 (Plasmodium falciparum (isolate 3D7)) (P62344 whole entry, looked up): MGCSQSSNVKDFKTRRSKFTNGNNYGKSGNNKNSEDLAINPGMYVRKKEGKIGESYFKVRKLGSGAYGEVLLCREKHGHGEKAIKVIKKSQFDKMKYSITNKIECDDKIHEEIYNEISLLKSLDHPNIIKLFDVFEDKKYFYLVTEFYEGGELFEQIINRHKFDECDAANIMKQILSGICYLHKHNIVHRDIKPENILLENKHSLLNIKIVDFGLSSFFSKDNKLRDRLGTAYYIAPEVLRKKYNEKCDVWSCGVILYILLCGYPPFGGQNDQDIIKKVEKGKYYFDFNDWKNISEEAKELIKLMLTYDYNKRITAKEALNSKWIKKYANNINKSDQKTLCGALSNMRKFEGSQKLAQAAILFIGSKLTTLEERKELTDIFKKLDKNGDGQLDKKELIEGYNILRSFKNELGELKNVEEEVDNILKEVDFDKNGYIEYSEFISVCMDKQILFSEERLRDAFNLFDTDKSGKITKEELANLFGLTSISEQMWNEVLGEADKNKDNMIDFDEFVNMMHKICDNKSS

[6] = molecular target: Plasmodium falciparum protein kinase 6 (PK6, PF3D7_1337100) (UniProt Q8IDW1); experiment: PfPK6 kinase inhibitors, biochemical, TCAMS library (AID 1159586); details: recombinant PfPK6, Kinase-Glo ATP depletion luminescence
Sequence of Plasmodium falciparum protein kinase 6 (PK6, PF3D7_1337100) (Q8IDW1 1-305): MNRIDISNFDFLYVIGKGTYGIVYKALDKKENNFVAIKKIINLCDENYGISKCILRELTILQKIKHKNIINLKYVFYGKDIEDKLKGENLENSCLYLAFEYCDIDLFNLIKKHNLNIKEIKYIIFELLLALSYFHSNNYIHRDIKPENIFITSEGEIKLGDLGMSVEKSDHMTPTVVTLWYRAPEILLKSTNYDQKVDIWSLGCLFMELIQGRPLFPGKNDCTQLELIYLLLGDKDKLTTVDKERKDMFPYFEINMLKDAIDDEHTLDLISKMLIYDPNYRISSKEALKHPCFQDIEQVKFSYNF

[7] = molecular target: Protein kinase 7 (PK7), Plasmodium falciparum 3D7 (PF3D7_0213400) (UniProt Q7YTF7); experiment: inhibition of Plasmodium PK7 catalytic activity – biochemical, TCAMS antimalarial set, Kinase-Glo luminescence (AID 1159587); details: recombinant PfPK7, Kinase-Glo ATP depletion luminescence
Sequence of Protein kinase 7 (PK7), Plasmodium falciparum 3D7 (PF3D7_0213400) (Q7YTF7 1-343): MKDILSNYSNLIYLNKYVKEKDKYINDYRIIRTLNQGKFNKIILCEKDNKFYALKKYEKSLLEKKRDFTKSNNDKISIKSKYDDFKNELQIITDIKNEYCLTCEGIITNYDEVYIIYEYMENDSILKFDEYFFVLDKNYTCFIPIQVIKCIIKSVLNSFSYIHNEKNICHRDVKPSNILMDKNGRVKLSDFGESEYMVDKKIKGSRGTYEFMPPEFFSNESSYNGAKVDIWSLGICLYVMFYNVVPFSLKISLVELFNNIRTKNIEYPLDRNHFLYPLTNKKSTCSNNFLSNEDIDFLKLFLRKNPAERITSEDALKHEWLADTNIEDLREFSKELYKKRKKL

[8] = molecular target: Calcium-dependent protein kinase 4 (Plasmodium falciparum (isolate 3D7)) (UniProt Q8IBS5); experiment: PfCDPK4 kinase inhibitors, biochemical, TCAMS library (AID 1159588; cut-off not given, nearly all actives have IC50 up to about 0.91 µM); details: recombinant PfCDPK4, Kinase-Glo ATP depletion luminescence
Sequence of Calcium-dependent protein kinase 4 (Plasmodium falciparum (isolate 3D7)) (Q8IBS5 whole entry, looked up): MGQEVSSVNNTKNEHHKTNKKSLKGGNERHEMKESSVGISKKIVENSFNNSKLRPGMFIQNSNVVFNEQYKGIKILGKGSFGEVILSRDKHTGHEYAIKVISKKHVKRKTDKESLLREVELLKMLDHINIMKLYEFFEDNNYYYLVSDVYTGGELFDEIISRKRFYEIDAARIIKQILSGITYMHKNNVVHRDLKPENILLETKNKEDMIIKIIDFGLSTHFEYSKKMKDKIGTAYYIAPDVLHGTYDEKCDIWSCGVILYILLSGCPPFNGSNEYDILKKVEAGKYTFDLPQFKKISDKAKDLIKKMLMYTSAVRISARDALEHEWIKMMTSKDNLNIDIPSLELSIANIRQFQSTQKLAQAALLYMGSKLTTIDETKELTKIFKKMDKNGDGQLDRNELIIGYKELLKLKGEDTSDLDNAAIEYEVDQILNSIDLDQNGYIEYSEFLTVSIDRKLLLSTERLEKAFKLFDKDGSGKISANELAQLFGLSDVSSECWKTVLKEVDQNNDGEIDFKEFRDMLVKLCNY

COc1ccc2nccc([C@@H](O)CN3CCC(NCc4cc5ccc(C#N)cc5[nH]4)CC3)c2c1
active: growth inhibition [4] 100%
inactive: growth inhibition [1] 39% | inhibition [2] 31% | inhibition [3] 0% | outcome [5] | outcome [6] | outcome [7] | outcome [8]

COc1ccc(Cc2c(C)nc3nc(N)nc(N)c3c2C)cc1
inactive: growth inhibition [1] 2% | inhibition [3] 8% | outcome [5] | outcome [6] | outcome [7] | outcome [8]
active: inhibition [2] 61% | growth inhibition [4] 93%

Cc1ccc(O)cc1Nc1ccnc2ccc(-c3csc(CNCCN4CCOCC4)n3)cc12
active: growth inhibition [1] 97% | growth inhibition [4] 101%
inactive: inhibition [2] -24% | inhibition [3] -2% | outcome [5] | outcome [6] | outcome [7] | outcome [8]

OC1CCCN(Cc2cccc(-c3ccc(-c4nc5ccc(C(F)(F)F)cc5[nH]4)cc3)c2)C1 (stereo not given)
active: growth inhibition [1] 91% | growth inhibition [4] 100%
inactive: inhibition [2] 27% | inhibition [3] 4% | outcome [5] | outcome [6] | outcome [7] | outcome [8]

Cn1nccc1C(=O)NCCNCc1cccc(-c2ccc(-c3nc4ccc(C(F)(F)F)cc4[nH]3)s2)c1
active: growth inhibition [1] 99% | growth inhibition [4] 100%
inactive: inhibition [2] 36% | inhibition [3] -6% | outcome [5] | outcome [6] | outcome [7] | outcome [8]

CC(C)N1CCN(C(CN2CCN(CCCOc3ccc(-c4ccccc4)cc3)CC2)c2ccc(F)cc2)CC1 (stereo not given)
active: growth inhibition [1] 100% | inhibition [2] 100% | growth inhibition [4] 100%
inactive: inhibition [3] -2% | outcome [5] | outcome [6] | outcome [7] | outcome [8]

CN(C(=O)Nc1ccc(F)cc1)C1CCN(CCCCCNC(=O)/C=C/c2ccc(Cl)c(Cl)c2)CC1
inactive: growth inhibition [1] -3% | inhibition [2] 38% | inhibition [3] -5% | outcome [5] | outcome [6] | outcome [7] | outcome [8]
active: growth inhibition [4] 89%

COc1ccc(NCc2cccc(-c3cccc(CNCCc4ccccc4)c3)c2)cc1
active: growth inhibition [4] 96%
inactive: growth inhibition [1] 14% | inhibition [2] 41% | inhibition [3] 0% | outcome [5] | outcome [6] | outcome [7] | outcome [8]

Cn1cnc(CCNC(=O)c2cccc(-c3csc(-c4nc5ccccc5[nH]4)c3)c2)c1
inactive: growth inhibition [1] 26% | inhibition [2] 33% | inhibition [3] 0% | outcome [5] | outcome [6] | outcome [7] | outcome [8]
active: growth inhibition [4] 101%

CCc1ccc(CN2CCC(CN(c3ccc(N4CCOCC4)c(F)c3)S(=O)(=O)c3ccc(C(C)(C)CC)cc3)CC2)cc1
inactive: inhibition [2] 26% | inhibition [3] -5% | outcome [5] | outcome [6] | outcome [7] | outcome [8]
active: growth inhibition [1] 94% | growth inhibition [4] 93%

O=C(Nc1ccc(C(F)(F)F)cc1)c1cccc(S(=O)(=O)NC2CCN(CC3CCCCC3)CC2)c1
active: growth inhibition [4] 99%
inactive: growth inhibition [1] 12% | inhibition [2] 18% | inhibition [3] -3% | outcome [5] | outcome [6] | outcome [7] | outcome [8]

CCCC(CNCc1cccc(I)c1)CNc1cc(=O)c2ccccc2[nH]1 (stereo not given)
active: growth inhibition [1] 96% | growth inhibition [4] 100%
inactive: inhibition [2] -3% | inhibition [3] 7% | outcome [5] | outcome [6] | outcome [7] | outcome [8]

CC(C)COc1ccc(Cl)cc1Nc1nc(-c2nc3ccccc3[nH]2)cs1
inactive: growth inhibition [1] 29% | inhibition [2] 2% | inhibition [3] 0% | outcome [5] | outcome [6] | outcome [7] | outcome [8]
active: growth inhibition [4] 96%

OCCN1CCN(Cc2cccc(-c3cccc(-c4nc5ccc(F)cc5[nH]4)c3)c2)CC1
active: growth inhibition [1] 99% | growth inhibition [4] 102%
inactive: inhibition [2] 41% | inhibition [3] -2% | outcome [5] | outcome [6] | outcome [7] | outcome [8]

O=C(/C=C/c1ccc(Cl)c(Cl)c1)NCCCCCN1CCCC(C(=O)Nc2ccc(Cl)cc2)C1 (stereo not given)
inactive: growth inhibition [1] -3% | inhibition [2] 35% | inhibition [3] -3% | outcome [5] | outcome [6] | outcome [7] | outcome [8]
active: growth inhibition [4] 98%

Cc1c(Cc2ccccc2)c(=O)oc2c(C)c3c(cc12)CN(CC(C)c1ccccc1)CO3 (stereo not given)
active: growth inhibition [1] 98% | growth inhibition [4] 98%
inactive: inhibition [2] 1% | inhibition [3] -1% | outcome [5] | outcome [6] | outcome [7] | outcome [8]

O=C(NCc1cccc(F)c1)Nc1cccc(-c2ccc(-c3nc4ccc(C(F)(F)F)cc4[nH]3)cc2)c1
active: inhibition [2] 50% | growth inhibition [4] 98%
inactive: growth inhibition [1] 20% | inhibition [3] -4% | outcome [5] | outcome [6] | outcome [7] | outcome [8]

N#Cc1cc(C(=O)Nc2ccccc2)c(N)nc1SCC(=O)Nc1ccc(Br)cc1
active: growth inhibition [1] 66% | growth inhibition [4] 101%
inactive: inhibition [2] 11% | inhibition [3] 1% | outcome [5] | outcome [6] | outcome [7] | outcome [8]

COc1ccc2c(NN=Cc3ccc(F)cc3)cc(C)nc2c1
inactive: inhibition [2] 4% | inhibition [3] -3% | outcome [5] | outcome [6] | outcome [7] | outcome [8]
active: growth inhibition [1] 99% | growth inhibition [4] 101%

COc1cc(Nc2ccnc3cc(-c4nccs4)ccc23)ccc1OCCCc1nc2ccccc2[nH]1
active: growth inhibition [1] 68% | inhibition [2] 100% | growth inhibition [4] 100%
inactive: inhibition [3] 5% | outcome [5] | outcome [6] | outcome [7] | outcome [8]

CCCCCCNC(=O)C1Cc2c([nH]c3cc(Cl)ccc23)C2(CCN(Cc3ccccc3)CC2)N1 (stereo not given)
active: growth inhibition [1] 56% | growth inhibition [4] 90%
inactive: inhibition [2] 21% | inhibition [3] 2% | outcome [5] | outcome [6] | outcome [7] | outcome [8]

CN(C)CCCNCc1ccc(-c2ccc(CNCCc3ccccc3)cc2)cc1
inactive: inhibition [3] 0% | outcome [5] | outcome [6] | outcome [7] | outcome [8]
active: growth inhibition [1] 87% | inhibition [2] 61% | growth inhibition [4] 100%

Cc1ccnc(NC(c2cccc(OCc3ccccc3)c2)c2ccc3cccnc3c2O)c1 (stereo not given)
inactive: inhibition [2] 26% | inhibition [3] -2% | outcome [5] | outcome [6] | outcome [7] | outcome [8]
active: growth inhibition [1] 88% | growth inhibition [4] 95%

CC1CCC(NCc2c(O)ccc3ccccc23)CC1 (stereo not given)
active: growth inhibition [1] 77% | growth inhibition [4] 95%
inactive: inhibition [2] 13% | inhibition [3] -1% | outcome [5] | outcome [6] | outcome [7] | outcome [8]

Cc1onc(-c2ccc(Cl)cc2)c1-c1ccnn1S(=O)(=O)c1ccc(Cl)cc1
inactive: inhibition [2] -3% | inhibition [3] 3% | outcome [5] | outcome [6] | outcome [7] | outcome [8]
active: growth inhibition [1] 99% | growth inhibition [4] 101%

O=C(Nc1ccccc1Cc1ccccc1)c1ccccc1C(F)(F)F
inactive: inhibition [2] 0% | inhibition [3] 3% | outcome [5] | outcome [6] | outcome [7] | outcome [8]
active: growth inhibition [1] 85% | growth inhibition [4] 99%

COc1c(C2CCN(CCCCNC(=O)c3ccc(-c4ccc(C#N)cc4)cc3)CC2)cc(Cl)c2c1CCCC2
inactive: inhibition [2] 45% | inhibition [3] 0% | outcome [5] | outcome [6] | outcome [7] | outcome [8]
active: growth inhibition [1] 59% | growth inhibition [4] 93%

CC1(C)N=C(N)N=C(N)N1O
active: growth inhibition [4] 93%
inactive: growth inhibition [1] 1% | inhibition [2] 7% | inhibition [3] -5% | outcome [5] | outcome [6] | outcome [7] | outcome [8]

O=C(/C=C/c1cccc(Cl)c1)NCCCCCN1CCC(c2c[nH]c3ccccc23)CC1
inactive: growth inhibition [1] 17% | inhibition [2] 46% | inhibition [3] -2% | outcome [5] | outcome [6] | outcome [7] | outcome [8]
active: growth inhibition [4] 89%

CC(=O)Nc1cccc(C(=O)Nc2nc3ccc(-c4cc(=O)[nH]c(Nc5ccccc5Cl)n4)cc3[nH]2)c1
inactive: inhibition [2] -2% | inhibition [3] 6% | outcome [5] | outcome [6] | outcome [7] | outcome [8]
active: growth inhibition [1] 62% | growth inhibition [4] 99%

CSc1ccc(CN2CCC(NC(=O)c3ccc(-c4ccc(N(C)C)cc4)s3)CC2)cc1
active: growth inhibition [4] 86%
inactive: growth inhibition [1] 26% | inhibition [2] 30% | inhibition [3] -2% | outcome [5] | outcome [6] | outcome [7] | outcome [8]

Cc1ccc2[nH]c(-c3ccc(C(=O)NC4CCN(Cc5ccccc5)CC4)cc3)nc2c1C
inactive: growth inhibition [1] 46% | inhibition [2] 22% | inhibition [3] -2% | outcome [5] | outcome [6] | outcome [7] | outcome [8]
active: growth inhibition [4] 102%

OC(CNc1ccnc(Nc2cccc(OCCCN3CCOCC3)c2)n1)c1ccccc1 (stereo not given)
inactive: growth inhibition [1] 25% | inhibition [2] 48% | inhibition [3] -4% | outcome [5] | outcome [6] | outcome [7] | outcome [8]
active: growth inhibition [4] 97%

CC(C)(CNC(=O)[C@@H]1CCCN(CCOc2ccc(Cl)cc2)C1)c1nc(-c2ccc(Cl)c(O)c2)c(-c2ccncc2)[nH]1
inactive: inhibition [3] -7% | outcome [5] | outcome [6] | outcome [7] | outcome [8]
active: growth inhibition [1] 57% | inhibition [2] 58% | growth inhibition [4] 92%

O=C(/C=C/c1ccc(Cl)c(Cl)c1)NCCCCCN1CCCN(C(=O)Nc2ccc(F)c(F)c2)CC1
active: growth inhibition [4] 102%
inactive: growth inhibition [1] -1% | inhibition [2] 26% | inhibition [3] -2% | outcome [5] | outcome [6] | outcome [7] | outcome [8]

CCOc1ccc(OCCCON2C(N)=NC(N)=NC2(C)C)cc1
inactive: inhibition [3] -9% | outcome [5] | outcome [6] | outcome [7] | outcome [8]
active: growth inhibition [1] 94% | inhibition [2] 63% | growth inhibition [4] 97%

CCCCCCOc1ccc(C(=O)N(Cc2ccccc2)c2c(-c3ccccc3)nc3cc(C)ccn23)cc1
inactive: inhibition [2] -8% | inhibition [3] 3% | outcome [5] | outcome [6] | outcome [7] | outcome [8]
active: growth inhibition [1] 96% | growth inhibition [4] 95%

CN(C)c1ccc(OCCCCCCOc2ccccc2)cc1
inactive: inhibition [2] -7% | inhibition [3] -5% | outcome [5] | outcome [6] | outcome [7] | outcome [8]
active: growth inhibition [1] 68% | growth inhibition [4] 85%

CCN(CC)CCN(CCN(CC)CC)c1ccc(-c2nc3cc(Cl)c(Cl)cc3[nH]2)cc1
active: growth inhibition [1] 97% | growth inhibition [4] 101%
inactive: inhibition [2] 9% | inhibition [3] 2% | outcome [5] | outcome [6] | outcome [7] | outcome [8]

CC(C)CNCc1cccc(-c2cccc(CN(CCCN3CCN(C)CC3)C(=O)Nc3ccccc3)c2)c1
active: growth inhibition [1] 76% | growth inhibition [4] 95%
inactive: inhibition [2] 25% | inhibition [3] 1% | outcome [5] | outcome [6] | outcome [7] | outcome [8]
